The assay can be described thus: blood-stage malaria parasite viability loss – strain 3D7, DAPI fluorescence, 100 nL, primary screen (AID 1184).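 Also: parasites grown inside human red blood cells in medium with human serum.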 Particulars: P. falciparum 3D7 growth, 3 d, higher = more signal.
In turn, `CO[C@@H]1C=CCC(=O)N[C@@H](C)C(=O)OC[C@@H](OC)[C@H](C)C=CCC(=O)OC[C@H]1C` displayed a z-score of -0.523. For `CC(CCN1CCCc2nc(C)c(C)cc21)=NO[C@H](C)c1cn([C@H](CO)Cc2ccccc2)nn1` the value was -2.52.

Take `COc1ccc(COC(=O)NN=C2C[C@@H](O)[C@@H](O)[C@@H]3[C@@H]4C(=O)N([C@@H](C)c5ccccc5)C(=O)[C@@H]4CC[C@H]23)cc1`: the z-score was -0.981. For `O=C1C2=CC[C@H]3C(=O)N(C[C@@H]4CCCO4)C(=O)[C@H]3[C@H]2[C@H](O)[C@@H]2O[C@H]12` the value was -0.434. In the case of `CON(C)C(=O)c1nnc2c(n1)[nH]c1ccccc12`, the z-score worked out at 0.763. Molecule `C[C@@H](c1ccccc1)N1C(=O)[C@H]2[C@H]3[C@H](O)[C@H](O)CC(=NOC[C@@H](O)COCc4ccco4)[C@H]3CC[C@H]2C1=O` registered a z-score of -2.06. For `COC(OC)[C@@H](C)[C@H](OC)[C@@H](C)[C@H](OC)c1ccccc1` the value was 0.129; for `COC(=O)[C@H](C)NC(=O)CCC1CC(OC(=O)NCCc2ccc(F)cc2)CC2(CCCC(COC(=O)NCCc3ccccc3OC)O2)O1` (stereo partly specified), -1.26; for `COc1ccc(O[C@H]2C=C[C@@H](c3ccccc3)O[C@@H]2COC(=O)CCC(C)=NOC[C@@H](O)COCc2ccco2)cc1`, 0.048. For `C[C@]12CCC3c4ccc(OCC5CO5)cc4CCC3C1CC[C@@H]2O` (stereo partly specified) the value was 0.0788; for `C[C@@H](c1ccccc1)N1C(=O)[C@H]2[C@H]3[C@H](O)[C@H](O)CC(=NOCc4ccccc4)[C@@H]3CC[C@H]2C1=O`, -1.49.

Take `O=C1[C@H]2[C@H]3[C@H](O)[C@H](O)CC(=NO[C@@H]4O[C@H](CO)[C@@H](O)[C@H](O)[C@H]4O)[C@@H]3CC[C@H]2C(=O)N1c1cccc(Oc2ccccc2)c1`: the z-score was -0.197. The result for `COc1ccc(O[C@H]2C=C[C@@H](c3ccccc3)O[C@@H]2CON=C2c3cc(OC)ccc3O[C@H](c3cccc(OC)c3)[C@H]2O)cc1` reads 0.106; that for `C=CC[C@@H]1C=C[C@H](ON=C(C)CCN2CCCCc3nc(C)c(C)cc32)[C@@H](CO)O1`, -0.784; that for `COc1ccc(-c2cnnc(CCCn3ccnc3-c3ccccc3)n2)cc1`, -0.964.

As to `CCOC(=O)[C@H](CC(C)C)NC(=O)CCC1CC(OC(=O)NCc2ccc3c(c2)OCO3)CC2(CCCC(COC(=O)NCCOC)O2)O1` (stereo partly specified), the z-score is -1.99. For `CCCCOC(OCCCC)C(O)CSc1ccc2ccccc2c1` (stereo unspecified) the value was 0.609; for `CC(=O)OC[C@H]1O[C@H](CC=NO[C@H](C)c2cn([C@@H]3COC[C@H]3O)nn2)C=C[C@@H]1OC(C)=O`, -0.0896. For `CO[C@@H]1COC(=O)[C@@H]2CCCN2C(=O)[C@@H](C)COC(=O)CCC[C@H]1C` the value was 0.193; for `COc1ccc(COC(=O)NN=C2C[C@@H](O)[C@@H](O)[C@@H]3[C@@H]4C(=O)N(C[C@@H]5CCCO5)C(=O)[C@@H]4CC[C@@H]23)cc1`, -0.0701.

Molecule `CC(=O)OC[C@H]1O[C@H](CC=NOC(C)CN2CCCCc3nc(C)c(C)cc32)C=C[C@@H]1OC(C)=O` (stereo partly specified) had a z-score of -0.445. For `CCN1C(=O)[C@H]2[C@H]3[C@H](O)[C@H](O)CC(=NOC(C)CN4CCCc5nc(C)c(C)cc54)[C@@H]3CC[C@H]2C1=O` (stereo partly specified), the z-score worked out at 0.393. For `CC(=O)OC[C@H]1O[C@H](CC=NOC[C@@H](O)COCc2ccco2)C=C[C@@H]1OC(C)=O` the value was 0.466; for `CCN1C(=O)[C@H]2[C@H]3[C@H](O)[C@H](O)CC(=NNC(=O)OCc4ccccc4)[C@H]3CC[C@H]2C1=O`, -0.114; for `COC(=O)[C@H](C)NC(=O)CCC1CC(OC(=O)NCc2cccc3ccccc23)CC2(CCCC(COC(=O)NCCOc3ccccc3)O2)O1` (stereo partly specified), -0.372. The result for `COc1ccc(OC[C@H]2CN3[C@@H](CC[C@@H](C)[C@@H]3c3ccc(Br)cc3)C(=O)O2)cc1` reads -1.32; that for `CCOC(=O)[C@H](Cc1ccccc1)NC(=O)CCC1CC(OC(=O)NCc2ccc3c(c2)OCO3)CC2(CCCC(COC(=O)NCCc3ccc(Cl)cc3)O2)O1` (stereo partly specified), -1.78; that for `O=C1[C@H]2CCn3c(=O)n(Cc4cc5c(cc4Cl)OCO5)c(=O)n3[C@H]2[C@H](O)[C@@H]2O[C@H]12`, 0.0829. For `COC(=O)CC=C1c2ccccc2[C@H](OC)[C@H]1C` the value was 0.406. `CC(C)CON=C1C[C@@H](O)[C@@H](O)[C@@H]2[C@@H]3C(=O)N(Cc4ccc5c(c4)OCO5)C(=O)[C@@H]3CC[C@@H]12`: the z-score was -0.721.

For the molecule `C=CC[C@@H]1C=C[C@H](ON=CC[C@@H]2C=C[C@H](OC(C)=O)[C@@H](COC(C)=O)O2)[C@@H](CO)O1`, the z-score came out at 0.422.

Consider `CC(=O)OC[C@H]1O[C@H](CCON=C(C)C)C=C[C@@H]1OC(C)=O`, for which the z-score came to 1.48. For `CO[C@@H]1COC(=O)[C@H](COCc2ccccc2)NC(=O)CC=C[C@@H](C)[C@H](OC)COC(=O)[C@@H](C)NC(=O)CC=C[C@H]1C` the value was 0.591; for `CC(C)[C@@H](OCc1ccccc1)[C@H](C)C=NO[C@H](C)c1cn([C@@H]2COC[C@H]2O)nn1`, 1.61. For `CCOC(=O)[C@H](Cc1ccccc1)NC(=O)CCC1CC(OC(=O)NCCc2ccc(F)cc2)CC2(CCCC(COC(=O)NCCC(C)C)O2)O1` (stereo partly specified) the value was -1.66; for `CC(=O)OC[C@H]1O[C@@H](ON=C(C)CCC(=O)OC[C@H]2O[C@H](C#Cc3ccccc3)C=C[C@@H]2Oc2ccc(C)cc2)[C@H](OC(C)=O)[C@@H](OC(C)=O)[C@@H]1OC(C)=O`, -0.713.
